Values joined by “and” are separate entries in the source; they are usually repeats but may differ in a detail not shown here. Identical values can stand only once. Inconclusive results are not listed. Active and inactive are the calls of the source. Rule for the calls: active = hit-call score of the fitted dose curve at least 0.9, where 1 is the maximum; inconclusive = response in the unintended direction; inactive = score below 0.9.
biological target: human Protein Tyrosine Phosphatase Non-receptor Type 6 (PTPN6), PTPN6 (gene 5777) (UniProt P29350); experiment: NVS_ENZ_hPTPN6: NovaScreen (NVS) Enzymatic Assay for human Protein Tyrosine Phosphatase Non-receptor Type 6 (PTPN6) (AID 2283210)
Procedure, shortened: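 Cell-free assay with recombinant PTPN6 expressed in SF9 cells, fluorescent substrate, product separated from substrate by electrophoretic mobility shift; read 1.33 hours after dosing. Primary screen in duplicate at 25 uM, actives retested in concentration series; DMSO baseline.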

Row | SMILES | outcome
1 | CCOP(=S)(OCC)SCSP(=S)(OCC)OCC | inactive
2 | Cn1sc(Cl)cc1=O | inactive
3 | O=C(O)C(Cl)(Cl)Cl | inactive
4 | CCOP(=S)(OCC)Oc1nc(Cl)c(Cl)cc1Cl | inactive

biological target: human Vascular Endothelial Growth Factor Receptor 1 (VEGFR1), FLT1 (gene 2321) (UniProt P17948); experiment: NVS_ENZ_hVEGFR1: NovaScreen (NVS) Enzymatic Assay for human Vascular Endothelial Growth Factor Receptor 1 (VEGFR1) (AID 2283226)
Procedure, shortened: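 Cell-free assay of recombinant human VEGFR1 kinase with substrate, measured 1 h after dosing; fluorescence with electrophoretic mobility-shift separation of substrate and product, referenced to DMSO; primary screen at 25 uM in duplicate, actives then run in concentration series.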

Sequence of human Vascular Endothelial Growth Factor Receptor 1 (VEGFR1), FLT1 (gene 2321) (P17948 whole entry, looked up): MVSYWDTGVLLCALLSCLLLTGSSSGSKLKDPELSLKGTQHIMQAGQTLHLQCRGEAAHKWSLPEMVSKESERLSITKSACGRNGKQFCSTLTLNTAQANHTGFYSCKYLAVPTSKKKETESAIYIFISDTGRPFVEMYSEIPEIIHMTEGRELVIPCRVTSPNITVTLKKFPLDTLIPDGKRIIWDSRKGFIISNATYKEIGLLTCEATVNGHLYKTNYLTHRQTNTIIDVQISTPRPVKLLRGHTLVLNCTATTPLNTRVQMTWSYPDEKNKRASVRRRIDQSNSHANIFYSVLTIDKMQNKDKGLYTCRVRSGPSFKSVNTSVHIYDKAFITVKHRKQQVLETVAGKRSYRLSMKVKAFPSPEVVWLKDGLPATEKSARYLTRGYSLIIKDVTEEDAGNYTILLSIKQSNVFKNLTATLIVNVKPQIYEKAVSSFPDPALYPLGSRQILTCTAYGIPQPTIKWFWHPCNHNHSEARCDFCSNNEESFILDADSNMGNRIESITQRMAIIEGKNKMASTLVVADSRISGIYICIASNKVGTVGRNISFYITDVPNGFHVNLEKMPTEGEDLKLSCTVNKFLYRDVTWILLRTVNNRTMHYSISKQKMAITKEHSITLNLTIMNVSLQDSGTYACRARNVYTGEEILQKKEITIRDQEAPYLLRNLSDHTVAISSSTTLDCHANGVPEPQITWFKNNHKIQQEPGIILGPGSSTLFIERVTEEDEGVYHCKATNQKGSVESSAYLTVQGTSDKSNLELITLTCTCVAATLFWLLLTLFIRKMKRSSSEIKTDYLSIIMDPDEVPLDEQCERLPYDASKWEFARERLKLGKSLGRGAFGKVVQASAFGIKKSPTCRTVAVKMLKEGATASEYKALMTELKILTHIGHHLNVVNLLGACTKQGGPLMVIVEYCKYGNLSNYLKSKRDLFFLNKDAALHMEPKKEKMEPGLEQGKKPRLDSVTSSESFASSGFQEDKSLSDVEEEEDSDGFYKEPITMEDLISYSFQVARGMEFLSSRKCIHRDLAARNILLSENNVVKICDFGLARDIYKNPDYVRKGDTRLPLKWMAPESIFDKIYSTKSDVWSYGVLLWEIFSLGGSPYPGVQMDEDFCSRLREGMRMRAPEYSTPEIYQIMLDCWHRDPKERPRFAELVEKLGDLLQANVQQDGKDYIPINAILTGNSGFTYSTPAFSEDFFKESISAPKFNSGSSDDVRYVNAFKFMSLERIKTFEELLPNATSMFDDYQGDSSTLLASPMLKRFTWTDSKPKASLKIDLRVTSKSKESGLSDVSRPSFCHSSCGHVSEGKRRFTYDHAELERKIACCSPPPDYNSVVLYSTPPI

Row | SMILES | AC50 | outcome
5 | Nc1ncc([N+](=O)[O-])s1 | 40.4 µM (active) | 
6 | CC(=O)[O][Hg][c]1ccccc1 |  | inactive
7 | CCOP(=S)(OCC)Oc1ccc(S(C)=O)cc1 (configuration not stated) |  | inactive
8 | COP(=S)(OC)Oc1cc(Cl)c(Cl)cc1Cl |  | inactive

biological target: rabbit Imidazoline 2 Central (I2C), CKB (gene 100009085) (UniProt P00567); experiment: NVS_ENZ_rabI2C: NovaScreen (NVS) Enzymatic Assay for rabbit Imidazoline 2 Central (I2C) (AID 2283228)
Procedure, shortened: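 Rabbit brain membranes, cell-free; readout by filter-based scintillation counting 1.5 hours after dosing, loss of signal vs DMSO. Initial duplicate test at 25 uM, then concentration-response with 50 uM top concentration.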

Sequence of rabbit Imidazoline 2 Central (I2C), CKB (gene 100009085) (P00567 whole entry, looked up): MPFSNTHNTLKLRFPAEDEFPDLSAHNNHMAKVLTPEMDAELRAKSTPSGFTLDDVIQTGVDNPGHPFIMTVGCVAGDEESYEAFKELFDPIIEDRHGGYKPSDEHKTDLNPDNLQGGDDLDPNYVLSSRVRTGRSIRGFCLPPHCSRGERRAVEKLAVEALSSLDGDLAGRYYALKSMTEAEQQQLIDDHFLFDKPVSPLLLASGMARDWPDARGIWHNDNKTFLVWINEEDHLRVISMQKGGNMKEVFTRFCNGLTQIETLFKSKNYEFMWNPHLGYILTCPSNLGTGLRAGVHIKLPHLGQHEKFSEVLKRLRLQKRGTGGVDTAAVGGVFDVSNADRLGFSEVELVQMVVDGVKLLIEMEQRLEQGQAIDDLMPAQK

Row | SMILES | AC50 | outcome
9 | CCC(=O)C(CC(C)N(C)C)(c1ccccc1)c1ccccc1 (configuration not stated) | 3.37 µM (active) | 
10 | COc1cc(-c2ccc(N)c(OC)c2)ccc1N | 10.4 µM (active) and 18.1 µM (active) | 
11 | CCN1CCC2(CC1)COc1cc3c(cc12)N(C(=O)c1ccc(-c2ccc(-c4nnc(C)o4)cc2C)cc1)CC3 |  | inactive

biological target: human Vascular Endothelial Growth Factor Receptor 2 (VEGFR2), KDR (gene 3791) (UniProt P35968); experiment: NVS_ENZ_hVEGFR2: NovaScreen (NVS) Enzymatic Assay for human Vascular Endothelial Growth Factor Receptor 2 (VEGFR2) (AID 2283230)
Procedure, shortened: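 Cell-free recombinant VEGFR2 kinase, fluorescent substrate with electrophoretic mobility-shift separation; read 1 h after dosing. Screened at 25 uM in duplicate, hits to concentration-response up to 50 uM; loss-of-signal versus DMSO.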

Sequence of human Vascular Endothelial Growth Factor Receptor 2 (VEGFR2), KDR (gene 3791) (P35968 whole entry, looked up): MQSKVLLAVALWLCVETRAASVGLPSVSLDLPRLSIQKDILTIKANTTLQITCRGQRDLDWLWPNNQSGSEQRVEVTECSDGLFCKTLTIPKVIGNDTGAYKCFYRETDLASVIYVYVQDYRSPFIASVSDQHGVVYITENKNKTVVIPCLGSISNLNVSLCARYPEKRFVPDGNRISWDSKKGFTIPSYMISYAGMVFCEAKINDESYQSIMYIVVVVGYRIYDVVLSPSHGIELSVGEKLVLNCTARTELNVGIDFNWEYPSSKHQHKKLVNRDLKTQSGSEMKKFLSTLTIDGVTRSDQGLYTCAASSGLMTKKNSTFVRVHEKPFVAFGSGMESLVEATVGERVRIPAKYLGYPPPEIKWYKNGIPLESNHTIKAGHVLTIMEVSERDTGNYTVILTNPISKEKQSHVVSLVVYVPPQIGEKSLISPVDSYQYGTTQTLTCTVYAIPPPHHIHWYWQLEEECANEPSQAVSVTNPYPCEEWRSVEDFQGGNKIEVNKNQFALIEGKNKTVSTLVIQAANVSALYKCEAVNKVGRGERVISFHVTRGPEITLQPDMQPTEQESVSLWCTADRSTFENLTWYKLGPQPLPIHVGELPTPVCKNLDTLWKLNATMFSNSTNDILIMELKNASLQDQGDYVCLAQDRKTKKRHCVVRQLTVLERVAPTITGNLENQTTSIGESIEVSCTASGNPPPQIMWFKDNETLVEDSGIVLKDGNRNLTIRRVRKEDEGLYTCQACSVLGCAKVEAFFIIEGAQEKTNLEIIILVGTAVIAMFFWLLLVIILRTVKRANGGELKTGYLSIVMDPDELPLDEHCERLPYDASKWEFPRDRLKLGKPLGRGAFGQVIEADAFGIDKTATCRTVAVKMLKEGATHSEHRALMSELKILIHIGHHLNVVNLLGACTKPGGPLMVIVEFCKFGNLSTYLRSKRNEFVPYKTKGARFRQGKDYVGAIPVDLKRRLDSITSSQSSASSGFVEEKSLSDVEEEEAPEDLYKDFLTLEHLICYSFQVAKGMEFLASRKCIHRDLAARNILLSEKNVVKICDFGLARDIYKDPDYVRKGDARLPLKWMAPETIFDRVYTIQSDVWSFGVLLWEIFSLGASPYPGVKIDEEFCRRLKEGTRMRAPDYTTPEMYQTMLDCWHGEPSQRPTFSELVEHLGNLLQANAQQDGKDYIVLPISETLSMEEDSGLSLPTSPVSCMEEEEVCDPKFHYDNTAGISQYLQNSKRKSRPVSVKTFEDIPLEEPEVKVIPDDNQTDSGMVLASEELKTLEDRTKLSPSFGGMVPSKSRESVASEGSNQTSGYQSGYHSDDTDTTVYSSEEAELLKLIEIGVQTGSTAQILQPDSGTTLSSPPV

Row | SMILES | outcome
12 | CC(=O)[O][Hg][c]1ccccc1 | inactive
13 | O=C1C2(Cl)C3(Cl)C4(Cl)C(Cl)(Cl)C5(Cl)C3(Cl)C1(Cl)C5(Cl)C24Cl (configuration not stated) | inactive
14 | CCCCCCCCc1ccc(O)cc1 | inactive
15 | CCC(C)(C)c1ccc(O)c(C(C)(C)CC)c1 | inactive
16 | COP(=S)(OC)Oc1ccc(Sc2ccc(OP(=S)(OC)OC)cc2)cc1 | inactive
17 | CC(C)(c1ccccc1)c1ccc(O)c(C(C)(C)c2ccccc2)c1 | inactive
18 | CC(C)(C)CC(C)(C)c1ccc(O)cc1 | inactive

biological target: sheep Cyclooxygenase-2 (Cox2), PTGS2 (gene 443460) (UniProt P79208); experiment: NVS_ENZ_oCOX2: NovaScreen (NVS) Enzymatic Assay for sheep Cyclooxygenase-2 (Cox2) (AID 2283231)
Procedure, shortened: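 Enzyme from ovine placenta, cell-free; colorimetric absorbance read 0.66 hour after dosing, loss of signal vs DMSO. Screened in duplicate at 25 uM, then concentration-response up to 50 uM.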

Sequence of sheep Cyclooxygenase-2 (Cox2), PTGS2 (gene 443460) (P79208 whole entry, looked up): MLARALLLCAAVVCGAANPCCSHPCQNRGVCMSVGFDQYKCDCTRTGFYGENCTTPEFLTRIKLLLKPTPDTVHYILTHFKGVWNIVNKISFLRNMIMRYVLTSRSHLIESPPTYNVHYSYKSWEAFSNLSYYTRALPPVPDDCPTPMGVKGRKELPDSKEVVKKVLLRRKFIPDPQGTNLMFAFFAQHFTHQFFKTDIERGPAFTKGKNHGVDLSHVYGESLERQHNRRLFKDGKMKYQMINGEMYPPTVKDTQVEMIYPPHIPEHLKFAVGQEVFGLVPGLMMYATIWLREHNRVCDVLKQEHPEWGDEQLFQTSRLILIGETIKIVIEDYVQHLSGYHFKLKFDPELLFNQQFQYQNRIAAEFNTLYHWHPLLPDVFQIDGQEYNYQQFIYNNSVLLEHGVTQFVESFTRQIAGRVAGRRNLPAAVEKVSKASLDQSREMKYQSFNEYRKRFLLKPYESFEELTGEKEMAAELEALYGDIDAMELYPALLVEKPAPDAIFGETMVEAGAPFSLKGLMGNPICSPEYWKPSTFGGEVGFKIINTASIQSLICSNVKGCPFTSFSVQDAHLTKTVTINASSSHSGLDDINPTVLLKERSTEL

Row | SMILES | outcome
19 | ClC1(Cl)C2(Cl)C3(Cl)C4(Cl)C(Cl)(Cl)C5(Cl)C3(Cl)C1(Cl)C5(Cl)C24Cl (configuration not stated) | inactive
20 | O=c1[nH]c(=O)[nH]c(=O)[nH]1 | inactive
21 | CC(C)(C)CC(C)(C)c1ccc(O)cc1 | inactive

biological target: rat Monoamine Oxidase, MAO-B, Central (MAOBC), Maob (gene 25750) (UniProt P19643); experiment: NVS_ENZ_rMAOBC: NovaScreen (NVS) Enzymatic Assay for rat Monoamine Oxidase, MAO-B, Central (MAOBC) (AID 2283238)
Procedure, shortened: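 MAO-B activity in rat brain tissue preparation, cell-free, measured radiometrically by scintillation counting 1.17 h after dosing. Screened in duplicate at 25 uM; actives then in concentration-response up to 50 uM. Loss of signal versus DMSO scored.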

Sequence of rat Monoamine Oxidase, MAO-B, Central (MAOBC), Maob (gene 25750) (P19643 whole entry, looked up): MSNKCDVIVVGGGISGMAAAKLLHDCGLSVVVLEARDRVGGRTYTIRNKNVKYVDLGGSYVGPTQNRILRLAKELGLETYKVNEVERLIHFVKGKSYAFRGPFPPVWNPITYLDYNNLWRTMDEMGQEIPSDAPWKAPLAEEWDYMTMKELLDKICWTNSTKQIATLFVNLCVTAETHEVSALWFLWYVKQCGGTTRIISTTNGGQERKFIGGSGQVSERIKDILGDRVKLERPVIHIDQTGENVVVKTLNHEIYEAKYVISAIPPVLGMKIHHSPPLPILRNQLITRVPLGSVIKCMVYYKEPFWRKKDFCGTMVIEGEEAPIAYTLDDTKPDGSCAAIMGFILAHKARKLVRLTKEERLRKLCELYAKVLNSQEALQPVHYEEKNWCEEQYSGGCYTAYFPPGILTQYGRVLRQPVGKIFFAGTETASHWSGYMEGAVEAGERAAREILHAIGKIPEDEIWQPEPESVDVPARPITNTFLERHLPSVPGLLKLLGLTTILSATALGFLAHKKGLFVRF

Row | SMILES | AC50 | outcome
22 | CC(=O)[O][Hg][c]1ccccc1 | 25 µM (active) | 
23 | CCC(=O)C(CC(C)N(C)C)(c1ccccc1)c1ccccc1 (configuration not stated) | 2.99 µM (active) | 
24 | CCN1CCC2(CC1)COc1cc3c(cc12)N(C(=O)c1ccc(-c2ccc(-c4nnc(C)o4)cc2C)cc1)CC3 |  | inactive

biological target: sheep Cyclooxygenase-1 (Cox1), PTGS1 (gene 443551) (UniProt P05979); experiment: NVS_ENZ_oCOX1: NovaScreen (NVS) Enzymatic Assay for sheep Cyclooxygenase-1 (Cox1) (AID 2283239);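 note: actives reduce cyclooxygenase activity so potencies are for inhibitors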
Procedure, shortened: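 Ovine seminal vesicle extract; absorbance (colorimetric) enzyme read-out at 0.66 h post-dose. Primary: single conc 25 uM, duplicate. Follow-up: concentration series on actives. Activity = signal loss vs DMSO baseline.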

Sequence of sheep Cyclooxygenase-1 (Cox1), PTGS1 (gene 443551) (P05979 whole entry, looked up): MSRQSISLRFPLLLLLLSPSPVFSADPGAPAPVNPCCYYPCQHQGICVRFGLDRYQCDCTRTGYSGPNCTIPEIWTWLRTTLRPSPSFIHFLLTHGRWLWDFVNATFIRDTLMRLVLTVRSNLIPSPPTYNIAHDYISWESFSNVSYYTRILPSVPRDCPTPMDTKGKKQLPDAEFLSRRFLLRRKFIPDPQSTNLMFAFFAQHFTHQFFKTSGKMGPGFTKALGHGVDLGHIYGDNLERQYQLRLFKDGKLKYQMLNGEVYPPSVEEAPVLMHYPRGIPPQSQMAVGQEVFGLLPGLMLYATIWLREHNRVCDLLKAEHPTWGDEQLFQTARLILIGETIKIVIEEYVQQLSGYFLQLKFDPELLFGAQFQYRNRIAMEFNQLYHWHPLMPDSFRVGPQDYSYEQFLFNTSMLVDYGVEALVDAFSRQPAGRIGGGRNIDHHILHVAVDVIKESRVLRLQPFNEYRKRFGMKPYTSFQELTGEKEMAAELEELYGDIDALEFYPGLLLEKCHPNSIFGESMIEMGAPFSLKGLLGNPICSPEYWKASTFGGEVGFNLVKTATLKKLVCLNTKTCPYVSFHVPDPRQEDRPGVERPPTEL

Row | SMILES | outcome | AC50
25 | Clc1ccc(C2(Cn3cncn3)CC(Br)CO2)c(Cl)c1 (configuration not stated) | inactive | 
26 | CCN1CCC2(CC1)COc1cc3c(cc12)N(C(=O)c1ccc(-c2ccc(-c4nnc(C)o4)cc2C)cc1)CC3 |  | 4.68 µM (active)
27 | O=C(O)C(F)(F)C(F)(F)C(F)(F)C(F)(F)C(F)(F)C(F)(F)C(F)(F)C(F)(F)C(F)(F)C(F)(F)F | inactive | 
